Reference: PubChem BioAssay (NCATS)
Results filed as inconclusive are left out. Calls of active or inactive are those of the source. The call rests on the fitted dose curve; in most records, active means well fitted curve in the direction sought with a large enough effect; inconclusive means small, poorly fitted or top-dose-only effect, or another doubt; inactive means no such curve, though single readings can be large; an effect the other way counts as inactive or inconclusive.

Assay: qHTS of pediatric cancer cell lines to identify multiple opportunities for drug repurposing: Primary screen for Rh18 cells (AID 1347102); further: on the % scale 0 is the no-effect control and ±100 the full control effect; nearly all actives have a fitted effect of over 65% in size
Details: Rh18 rhabdomyosarcoma viability, CellTiter-Glo luminescence, 48 h; series mostly up to 46 µM; activity change, negative = cytotoxic: at the top concentration
Method in brief: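 Cells (500-1,000/well) in growth media were settled 5 h at 37 degrees C, then given compounds for 48 h. Viability was read as CellTiter-Glo luminescence. Primary runs used MIPE at 11 points (0.78 nM-46 µM) and NPC at 8 points (0.59 nM-46 µM); follow-ups used 11 points.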

| Compound | activity change, negative = cytotoxic |
| --- | --- |
| CC1(COc2ccc(CC3SC(=O)NC3=O)cc2)CCCCC1 (stereo not drawn) | 4.14% (inactive) |
| CN1CCN(c2cc3c(cc2F)c(=O)c(C(=O)O)cn3-c2ccc(F)cc2)CC1 | 14.7% (inactive) |
| CCCCN1C[C@H](O)[C@@H](O)[C@H](O)[C@H]1CO | 13.1% (inactive) |
| CCCCCCCCCCCCOCCOCCOCCOCCOCCOCCOCCOCCOCCO | -25.5% (inactive) |
| O=C(O)CCNC(=O)c1ccccc1 | 8.5% (inactive) |
| CC(C)Cn1cnc2c1c(=O)n(C)c(=O)n2C | 4.83% (inactive) |
| CCN1CCCC(OC(=O)C(c2ccccc2)c2ccccc2)C1 (stereo not drawn) | -8.97% (inactive) |
| CC(=O)O[C@]1(C(C)=O)CC[C@H]2[C@@H]3C=C(C)C4=CC(=O)CC[C@]4(C)[C@H]3CC[C@@]21C | 15.8% (inactive) |
| COc1cc(O)c(C(=O)c2ccccc2)cc1S(=O)(=O)O | 8.18% (inactive) |
| Cc1nc(-c2ccc(Cl)cc2)oc1COC(C)(C)C(=O)O | 10.1% (inactive) |
| Cc1cccc(C)c1NC(=O)CN1CCCCCC1 | 18.2% (inactive) |
| CN(C)C(=O)Nc1ccc(Cl)c(Cl)c1 | -17.4% (inactive) |
| CCOc1ccccc1C(N)=O | 1.62% (inactive) |
| CC1=C(C(=O)O)N2C(=O)[C@@H](NC(=O)[C@H](N)c3ccccc3)[C@H]2SC1 | 3.47% (inactive) |
| CCCCNc1ccc(C(=O)OCCOCCOCCOCCOCCOCCOCCOCCOCCOC)cc1 | -16.4% (inactive) |
| CCCCCCCCCCCCCCCCO | 11.9% (inactive) |
| C#C[C@]1(O)CC[C@H]2[C@@H]3CCC4=CC(=O)CC[C@@H]4[C@H]3CC[C@@]21CC | 12.8% (inactive) |
| CCC(C(=O)OCCOCCN(CC)CC)c1ccccc1 (stereo not drawn) | -0.884% (inactive) |

| Compound | activity change, negative = cytotoxic |
| --- | --- |
| CN1CCC(OC(c2ccccc2)c2ccccc2)CC1 | -6.56% (inactive) |
| CCN[C@@H]1C[C@H](N)[C@@H](OC2OC(CN)=CCC2N)[C@H](O)[C@H]1O[C@H]1OC[C@](C)(O)[C@H](NC)[C@H]1O (stereo partly drawn) | 7.22% [at 0.597 µM] (inactive) |
| CCCCOC(=O)CC(CC(=O)OCCCC)(OC(C)=O)C(=O)OCCCC | 7.04% (inactive) |
| CCOC(=O)C(C#N)=C(c1ccccc1)c1ccccc1 | -0.577% (inactive) |
| COc1cc(C)nc(-n2nc(C)cc2OC)n1 | 9.12% (inactive) |
| C/C=C/C=N/NC(=O)c1ccncc1 | 5.47% (inactive) |
| COc1ccc(C(=O)c2ccccc2)c(O)c1 | -0.442% (inactive) |
| CC(=O)OCC(=O)[C@H]1CC[C@H]2[C@@H]3CCC4=CC(=O)CC[C@]4(C)[C@H]3CC[C@]12C | 12.8% (inactive) |
| CCCCCCCCCCCCSCCOCCO | 1.97% (inactive) |
| Cl/C(=C\n1cncn1)c1ccc(Cl)cc1Cl | -1.01% (inactive) |
| CCCCN=C(N)N=C(N)N | 3.17% (inactive) |
| CCOC(=O)c1c(N)sc2c1CCN(Cc1ccccc1)C2 | -19.1% (inactive) |
| CCOC(=O)Nc1ccc2c(c1)N(C(=O)CCN1CCOCC1)c1ccccc1S2 | -16% (inactive) |
| O=C1OC(CN2CCOCC2)CN1/N=C/c1ccc([N+](=O)[O-])o1 (stereo not drawn) | 24.6% (inactive) |
| CC(C)[C@@H]1CC[C@@H](C)CC1=O | 6.74% (inactive) |
| FC(F)(F)C(F)(F)C(F)(F)C(F)(F)C(F)(F)C(F)(F)C(F)(F)C(F)(F)Br | 9.51% (inactive) |
| CC(O)Cn1cnc2c1c(=O)n(C)c(=O)n2C (stereo not drawn) | 9.3% (inactive) |
| O=C1c2cccc3c2[C@H](CCC3)CN1[C@@H]1CN2CCC1CC2 | -10.1% (inactive) |

Assay: qHTS of pediatric cancer cell lines to identify multiple opportunities for drug repurposing: Primary screen for OHS-50 cells (AID 1347103); further: nearly all actives have a fitted effect of over 40% in size; further: potency means the concentration at half of the fitted maximal effect;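 on activity change, negative = cytotoxic: plate controls were DMSO neutral control for no effect and bortezomib positive control for full effect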
Details: OHS-50 osteosarcoma viability, CellTiter-Glo luminescence, 48 h; series mostly up to 57.3 µM; activity change, negative = cytotoxic: at the top concentration
Method in brief: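 Cells (500-1,000/well) rested 5 h, then received compounds for 48 h; metabolically active cells were measured by CellTiter-Glo luminescence. Final concentrations spanned up to 46 µM (MIPE, 11-point) or 0.59 nM-46 µM (NPC, 8-point) in primary screens, 11-point in follow-ups.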

| Compound | Potency | activity change, negative = cytotoxic |
| --- | --- | --- |
| CC1(COc2ccc(CC3SC(=O)NC3=O)cc2)CCCCC1 (stereo not drawn) | 5.5 µM (active) | – |
| CN1CCN(c2cc3c(cc2F)c(=O)c(C(=O)O)cn3-c2ccc(F)cc2)CC1 | – | 125% (inactive) |
| CCCCN1C[C@H](O)[C@@H](O)[C@H](O)[C@H]1CO | – | -2.45% (inactive) |
| CCCCCCCCCCCCOCCOCCOCCOCCOCCOCCOCCOCCOCCO | 15.5 µM (active) | – |
| O=C(O)CCNC(=O)c1ccccc1 | – | 14% (inactive) |
| CC(C)Cn1cnc2c1c(=O)n(C)c(=O)n2C | – | -10.6% (inactive) |
| CCN1CCCC(OC(=O)C(c2ccccc2)c2ccccc2)C1 (stereo not drawn) | – | -29.6% (inactive) |
| COc1cc(O)c(C(=O)c2ccccc2)cc1S(=O)(=O)O | – | 2.28% (inactive) |
| Cc1nc(-c2ccc(Cl)cc2)oc1COC(C)(C)C(=O)O | – | -5.49% (inactive) |
| Cc1cccc(C)c1NC(=O)CN1CCCCCC1 | – | -12% (inactive) |
| CN(C)C(=O)Nc1ccc(Cl)c(Cl)c1 | – | -16.5% (inactive) |
| CCOc1ccccc1C(N)=O | – | 4.62% (inactive) |
| CC1=C(C(=O)O)N2C(=O)[C@@H](NC(=O)[C@H](N)c3ccccc3)[C@H]2SC1 | – | 19.1% (inactive) |
| CCCCCCCCCCCCCCCCO | – | 12.5% (inactive) |
| C#C[C@]1(O)CC[C@H]2[C@@H]3CCC4=CC(=O)CC[C@@H]4[C@H]3CC[C@@]21CC | – | -14% (inactive) |
| CCC(C(=O)OCCOCCN(CC)CC)c1ccccc1 (stereo not drawn) | – | -9.9% (inactive) |
| CCN[C@@H]1C[C@H](N)[C@@H](OC2OC(CN)=CCC2N)[C@H](O)[C@H]1O[C@H]1OC[C@](C)(O)[C@H](NC)[C@H]1O (stereo partly drawn) | – | 0.649% [at 0.73 µM] (inactive) |
| COc1cc(C)nc(-n2nc(C)cc2OC)n1 | – | 16.2% (inactive) |
| C/C=C/C=N/NC(=O)c1ccncc1 | – | 10% (inactive) |
| COc1ccc(C(=O)c2ccccc2)c(O)c1 | – | -17.5% (inactive) |
| Cl/C(=C\n1cncn1)c1ccc(Cl)cc1Cl | – | -16.6% (inactive) |
| CCOC(=O)c1c(N)sc2c1CCN(Cc1ccccc1)C2 | 17.4 µM (active) | – |
| CCOC(=O)Nc1ccc2c(c1)N(C(=O)CCN1CCOCC1)c1ccccc1S2 | – | -28.4% (inactive) |
| O=C1OC(CN2CCOCC2)CN1/N=C/c1ccc([N+](=O)[O-])o1 (stereo not drawn) | – | 55.6% (inactive) |
| CC(C)[C@@H]1CC[C@@H](C)CC1=O | – | 9.71% (inactive) |
| FC(F)(F)C(F)(F)C(F)(F)C(F)(F)C(F)(F)C(F)(F)C(F)(F)C(F)(F)Br | – | 6.96% (inactive) |
| CC(O)Cn1cnc2c1c(=O)n(C)c(=O)n2C (stereo not drawn) | – | -9.72% (inactive) |
